# Reference: PubChem BioAssay AID463173 (ICCB-Longwood Screening Facility, Harvard Medical School, 2010)
# The campaign covered roughly 52,000 compounds. About 1,700 (3.3%) were called active. The sample holds actives, similar compounds and a random draw of the others, so the mix is not that of the screen. Values without a mark were called inactive. Cut-off read from the data, not from the text of the source: active = survival mostly below about 52% (no sharp cut-off); inactive = mostly above about 56%.
# Tested on: Wild type
# Test: S. aureus survival, RN4220 and DeltatarO strains – OD600, teichoic acid synthesis inhibitors, primary screen (AID 463173)
# Conditions: S. aureus RN4220 wild type/DeltatarO growth, OD600, 18 h, stronger effect = lower value, screened at 18.75 µg/mL (by protocol)
row,SMILES,survival
1,CC(C)(C)OC(=O)N1CCC(c2c(C(=O)NCc3ccccc3)cnn2-c2ccc(F)cc2)CC1,133%
2,COc1cccc(-c2nn(C)c3sc(C(=O)N4CCN(c5cccc(C)c5)C(C)C4)cc23)c1 (configuration not stated),72%
3,O=C(CSc1nc2c([nH]c3ccccc32)c(=O)n1-c1ccccc1)N1CCCCCC1,78%
4,CCOC(=O)c1c(NC(=O)C2c3ccccc3Oc3ccccc32)sc2c1CCC(CC)C2 (configuration not stated),65%
5,Cc1ccc(-c2nc(CS(=O)CC(=O)N3CCN(c4ccccc4)CC3)c(C)o2)cc1 (configuration not stated),88%
6,CC1CCN(C(=O)Cn2c(=O)n(CC3CCC(C(=O)NC(C)C)CC3)c(=O)c3sccc32)CC1 (configuration not stated),78%
7,CCOC(=O)c1ccc(N2C(=O)c3[nH]nc(-c4ccc(OC)cc4)c3C2c2ccc(C)cc2)cc1 (configuration not stated),89%
8,N#Cc1nc(COc2cccc(Cl)c2)oc1NCCc1ccccc1,19%
9,COc1ccc(OC)c(NC(=O)c2cc(S(=O)(=O)NCCc3ccc(Cl)cc3)ccc2F)c1,79%
10,COc1ccc(NC(=O)Cn2c(=O)n(CC3CCCO3)c(=O)c3ccccc32)c(OC)c1 (configuration not stated),86%
11,Cc1cccc(NC(=O)c2c(Br)sc3c2CCCC3)c1,0% (active)
12,Cc1ccc(NC(=O)CSc2nc3ccccc3n2CC(=O)N2CCC(C)CC2)cc1C,-1% (active)
13,Cc1cc(C)c(Cn2c3ccccc3c3cnn(CC(=O)N4CCCCC4)c(=O)c32)c(C)c1,125%
14,Cc1ccccc1-c1nc2scc(CCNC(=O)C(=O)Nc3ccc(F)cc3F)n2n1,-4% (active)
15,COc1cccc(CNC(=O)CC(c2ccc(F)cc2)N2Cc3ccccc3C2=O)c1 (configuration not stated),82%
16,O=C(Nc1ccc(Br)cc1F)N1CCC(CN2CCc3ccccc3C2)CC1,63%
17,Cc1ccccc1NC(=O)c1c(NC(=O)c2ccco2)sc2c1CCC(C(C)(C)C)C2 (configuration not stated),75%
18,CC(C)(C)c1ccc(C2Sc3ccccc3NC3=C2C(=O)c2ccccc23)cc1 (configuration not stated),82%
19,N#C/C(=C/c1ccc(O)cc1)c1nc(-c2ccc(-c3ccccc3)cc2)cs1,0% (active)
20,Cc1ccc(-c2cc(C(F)(F)F)n3nc(C(=O)Nc4sc5c(c4C#N)CCC(C)C5)cc3n2)cc1 (configuration not stated),70%
21,Cc1nc2c(C(=O)N(C)Cc3ccccc3)c[nH]n2c(=O)c1Cc1ccc(Cl)cc1,94%
22,CCCCOc1ccc(C(=O)Nc2sc3c(c2C(=O)OCC)CCCCC3)cc1,38%
23,COc1ccc2c(c1)-c1nc(NC(=O)c3ccc(Cl)cc3)sc1CC2,93%

row,SMILES,survival
1,O=C(c1ccccc1)n1nc(-c2ccc(Cl)cc2)nc1NCc1ccco1,25% (active)
2,Cc1ccc(S(=O)(=O)c2nc(-c3cccs3)oc2N2CCCCC2)cc1,50%
3,Cc1ccc2c(c1)c(=O)c(C(=O)c1ccncc1)cn2CC(=O)Nc1c(C)cccc1C,72%
4,Cc1ccc(CN2CCC(CNC(=O)Nc3ccc(C)c(C)c3)C2)cc1 (configuration not stated),94%
5,CC(C)/C=N/NC(=O)c1ccc2c(c1)NC(=O)C(C)(C)O2,108%
6,Cc1cccc(C(=O)Nc2ccc(N3CC=C(c4ccccc4C)CC3)c(C(=O)O)c2)c1,66%
7,Cc1ccc(CNC(=O)CCc2c(C)nn(-c3ccc(N4CCOCC4)nn3)c2C)cc1,135%
8,CCCn1c2ccccc2c2cnn(CC(=O)NCC3CCN(Cc4ccc(C)cc4)CC3)c(=O)c21,-1% (active)
9,Cc1ccc(-c2nn(CCC(N)=O)c(=O)c3ccccc23)cc1,65%
10,Cc1ccc(NC(=O)NC(C)c2c(-n3cccc3)sc(C)c2C)cc1F (configuration not stated),74%
11,Cn1c(C(=O)NCc2ccc(Cl)cc2)cc2c(=O)n(C)c3ccccc3c21,120%
12,CCc1ccccc1N1CC(c2nc3ccccc3n2CC(C)C)CC1=O (configuration not stated),91%
13,Cc1cccc(N2CCN(S(=O)(=O)c3ccc(F)c(C(=O)Nc4ccc(C(C)C)cc4)c3)CC2)c1C,75%
14,CC(C)CCN(Cc1ccco1)C(=O)c1cc2c(s1)-c1ccccc1OC2,7% (active)
15,COc1ccc(NC(=O)C2CCN(S(=O)(=O)c3c(C)noc3/C=C/c3ccco3)CC2)cc1,128%
16,Cc1ccc2c(c1)-c1c(cnc3cc(-c4ccc(Cl)cc4)nn13)CO2,61%
17,O=C(CCN1CCCCC1)c1ccccc1,92%
18,CCOC(=O)c1c(C)[nH]c(C)c1S(=O)(=O)N(C)CC(=O)Nc1ccc(C)c(N(C)C)c1,73%
19,COc1ccc(Cn2ccnc2SCC(=O)NCc2ccco2)cc1,70%
20,Cc1c(C(=O)OCC2CCCCC2)[nH]c2c1C(=O)CC(c1ccccc1Cl)C2 (configuration not stated),92%
21,Cc1ccc(OCC(=O)Nc2cccc(-c3nc4ccccc4s3)c2)cc1,55%
22,Clc1cccc(-c2noc3ncnc(NC4CCCCC4)c23)c1,79%
23,CCOC(=O)c1cccc(Nc2ccc3cc(S(=O)(=O)N4CCCCC4)ccc3n2)c1,-3% (active)

row,SMILES,survival
1,CCS(=O)(=O)Nc1ccc(-c2cn3c(C)csc3n2)cc1,78%
2,COCc1nc2ccccc2n1Cc1cccc(C)c1,81%
3,Cn1c(SCCN2CCCC2)nnc1-c1ccncc1,112%
4,COc1ccc(C2CC(=O)N(Cc3cccc(F)c3)c3ccccc3S2)cc1 (configuration not stated),9% (active)
5,Cc1c(Cl)cccc1-c1ccc(C(=O)Nc2ccc3oc(-c4cccnc4)nc3c2)o1,79%
6,Cc1ccc(CNC(=O)CSc2c3c(nc4ccc(Cl)cc24)CCCC3)cc1,80%
7,Cc1ccc2nc(Cl)c3cc(C(=O)NC4CCCCC4)sc3c2c1,76%
8,CCOC(=O)c1c(C)n(-c2ccccc2)c2ccc(OC(=O)c3ccccc3)cc12,0% (active)
9,O=S(=O)(NCc1nc2cccnc2n1Cc1ccccc1Cl)c1ccc2c(c1)CCCC2,73%
10,CCOC(=O)c1ccc(CNS(=O)(=O)c2c(C)ccc3nsnc23)o1,105%
11,CCn1cc2nc(SCc3c(F)cccc3Cl)n(CCc3ccccc3)c(=O)c2n1,64%
12,Cc1cc(OCC(=O)NCC2(N3CCN(C)CC3)CCCCC2)cc(C)c1Cl,80%
13,CCN1C(=O)SC(CC(=O)O)C1=O (configuration not stated),99%
14,Cc1ccc(NC(=O)Cn2c(=O)n(CCC(=O)N3CCc4ccccc4C3)c(=O)c3ccccc32)c(C)c1,79%
15,CC(C)c1ccc2oc(-c3ccc(Cl)c(NC(=O)c4cccs4)c3)nc2c1,2% (active)
16,Cc1cc(Cl)ccc1NS(=O)(=O)c1c(C(=O)N2CCC(C)CC2)c(C)n(C)c1C,14% (active)
17,CCN(C(=O)C1CCC(CNS(=O)(=O)c2cccc3nsnc23)CC1)c1ccccc1 (configuration not stated),76%
18,CCOc1ccc(NC(=O)CN2C(=O)c3ccccc3Sc3ccc(C(=O)OC)cc32)cc1,81%
19,O=C(NCc1ccc2c(c1)CCN2C(=O)c1ccccc1)c1cc2ccccc2[nH]1,1% (active)
20,O=C1c2ccccc2C(=O)N1COc1cccc2cccnc12,101%
21,CCC1CCCCN1S(=O)(=O)c1cc2c3c(c1)CC(=O)N3CCC2 (configuration not stated),95%
22,COc1ccc(CNC(=O)C(C(C)C)N2Cc3ccccc3C2=O)cc1 (configuration not stated),-6% (active)
23,CC(C)c1ccc(OC(=O)c2cc(-c3ccc4c(c3)OCCO4)on2)cc1,46%

row,SMILES,survival
1,COC(=O)c1ccc(Cn2c(=O)cc(C)c3c(C)nn(C)c32)cc1,53%
2,CCOC(=O)c1cnc2c(ccc3ccccc32)c1Nc1cccc(OC)c1,68%
3,COc1ccc(C)cc1NS(=O)(=O)c1c(C(=O)N2CCC(C)CC2)c(C)n(C)c1C,85%
4,O=[N+]([O-])c1ccc(S(=O)(=O)NCc2nc3cccnc3n2Cc2ccccc2Cl)cc1,74%
5,COc1cc(NC(=O)CNC(=O)Cn2ccc3ccccc3c2=O)cc(OC)c1OC,130%
6,Cc1ccccc1C(=O)Nc1c(C)nc(Nc2ccccc2)nc1Nc1ccccc1,94%
7,Cc1nc2c(cnn2-c2ccccc2)c(=O)n1-c1ccccc1,126%
8,COc1cccc(NS(=O)(=O)c2ccc3c(c2)[C@H]2C=CC[C@H]2[C@@H](c2ccccc2Cl)N3)c1,131%
9,CCN(CC)C(=O)CSc1nsc(SCC(=O)N(CC)CC)c1C#N,102%
10,Cc1ccccc1Cn1cnc2ccccc21,116%
11,COc1ccc(-c2cn3c(n2)sc2cc(C(=O)Nc4cc(OC)cc(OC)c4)ccc23)cc1,98%
12,CC(=O)N1CCC(N(Cc2ccc(C)o2)C(=O)Nc2ccc(C)cc2)CC1,70%
13,COc1ccc(O)c(C2Nc3ccccc3-n3c(-c4ccccc4)c4c(=O)n(C)c(=O)n(C)c4c32)c1 (configuration not stated),-6% (active)
14,CCOC(=O)c1cnc(N2CCN(c3ccc(C)cc3C)CC2)c2ccccc12,112%
15,CCC(=O)C1=C(c2ccc(F)cc2)N(C(=O)CC)n2cnnc2S1,133%
16,CCOC(=O)c1cccc2c1N[C@@H](c1ccc(F)cc1)[C@H]1CC=C[C@@H]21,12% (active)
17,COC(=O)Cn1c(C(O)c2ccccc2)nc2ccccc21 (configuration not stated),97%
18,O=c1sc2ccccc2n1CCCOc1ccccc1,116%
19,Cc1ccc(-n2nc(C)c3c(C(=O)NCc4ccccc4)cc(C4CC4)nc32)cc1,82%
20,Cc1ccc(OCCn2c(CNc3cccc(C)c3)nc3ccccc32)cc1,-21% (active)
21,Cc1ccc(NC(=O)/C=C/c2ccccc2Cl)cc1Cl,97%
22,COc1cc(OC)c(NC(=O)CN(C)S(=O)(=O)c2ccc3c(c2)CCCC(=O)N3)cc1Cl,1% (active)
23,CCOc1ccc(S(=O)(=O)c2c(C(=O)c3ccc(CC)cc3)cnc3ccc(C)cc23)cc1,87%
